Reference: PubChem BioAssay AID2314 (National Center for Advancing Translational Sciences (NCATS), 2010)
About 37,000 (12%) of roughly 300,000 compounds were called active. No stated cut-off is given here; in the data, active means max response mostly above about 13% (no sharp cut-off); inactive means mostly below about 14%. Shown is part of a subset that was picked to be rich in actives.

Assay: Cycloheximide Counterscreen for Small Molecule Inhibitors of Shiga Toxin; further: read at 38.3 µM for the half of the compounds with a filed dose; 0% is about no effect
Settings: cell reporter, cycloheximide protein synthesis inhibition counterscreen; stronger effect = higher value

Which max response does the source give for CCSc1nnc(NC(=O)c2ccc(C)cc2)s1 here?
The max response was 32.4% (active).

For C/C(=N/NC(=O)c1cc(Cl)ccc1O)C12CC3CC(CC(C3)C1)C2, which max response is on record?
Its max response is 18.4% (inactive).

With CSCCC(NS(=O)(=O)c1ccc2c(c1)oc(=O)n2C)C(=O)NC1CCCc2ccccc21 (stereo unspecified) as the compound, how does the max response read?
The max response was 7.75% (inactive).

Which max response does the source give for COc1ccc(-c2nc(CS(=O)(=O)CC(=O)NCc3cccc(Br)c3)c(C)o2)cc1 here?
Its max response is 6.41% (inactive).

For COc1cccc(NC(=S)N(CCc2c(C)[nH]c3ccccc23)Cc2ccco2)c1, which max response is on record?
Its max response is -1.95% (inactive).

With CCSc1nc2sc3c(c2c(=O)n1-c1ccc(C)cc1)CCN(C)C3 as the compound, how does the max response read?
The max response was -1.97% (inactive).

For CC(=O)n1c(C=Nc2ccccc2)c(O)c2ccccc21, which max response is on record?
Its max response is 33.7% (active).

Which max response does the source give for CC1=C(C(=O)OC2CCCCC2)C(c2cccnc2)n2ncnc2N1 (stereo unspecified) here?
Its max response is -3.65% (inactive).

For O=C(Nc1ccccc1N1CCN(C(=O)c2ccccc2)CC1)c1ccc2c(c1)OCO2, which max response is on record?
Its max response is -1.45% (inactive).

With CC(NC(=O)c1cc2cc(Cl)ccc2oc1=N)c1ccccc1 (stereo unspecified) as the compound, how does the max response read?
Its max response is -1.94% (inactive).

Which max response does the source give for COc1cc(OC)c(C(=O)OC(C)C(=O)Nc2cc(C(F)(F)F)ccc2Cl)cc1OC (stereo unspecified) here?
Its max response is 4.97% (inactive).

With Cc1ccc(-c2ccnc3[nH]n(-c4ccccc4)c(=O)c23)cc1 as the compound, how does the max response read?
Its max response is 4.53% (inactive).

For CC(C)C(=O)N1CC(=O)Nc2ccc(F)cc2C1c1ccc(F)cc1 (stereo unspecified), which max response is on record?
The max response was 0.988% (inactive).

Which max response does the source give for COc1cccc(C(=O)Nc2nnc(S(=O)(=O)N3CCCCC3)s2)c1 here?
Its max response is -1.34% (inactive).

With COC(=O)c1ccc(NC(=O)CSc2nncn2-c2cccnc2)cc1 as the compound, how does the max response read?
Its max response is 3.92% (inactive).

For Cc1ccc(Nc2nnc(SCc3ccccc3)s2)cc1, which max response is on record?
The max response was 24.5% (active).

Which max response does the source give for CCC1(CC)C(=O)C2=C3C1[C@H](C(=O)OC)C=C(C(=O)OC)C[C@H]3[C@H]1C(=O)N(Cc3ccccc3)C(=O)[C@H]1[C@H]2C (stereo partly specified) here?
Its max response is -3.02% (inactive).

Which max response does the source give for CC(=O)c1ccc(NC(=O)C(C)NCc2ccc(Cl)cc2)cc1 (stereo unspecified) here?
The max response was 32.7% (active).

Which max response does the source give for COC(=O)c1ccccc1NC(=O)c1ccccc1NS(C)(=O)=O here?
Its max response is -1.19% (inactive).

For O=C(CCc1ccccc1)Nc1ncc([N+](=O)[O-])s1, which max response is on record?
Its max response is 60.9% (active).

Which max response does the source give for C/C(=N\NC(=O)c1cccc(N2CCCC2=O)c1)c1ccc(N)cc1 here?
Its max response is 27% (inactive).

With CC(=O)Nc1ccccc1NC(=O)c1cc(C)cc(C)c1 as the compound, how does the max response read?
The max response was -1.4% (inactive).

For COC(=O)c1cc(OCC(=O)NC2CCCc3ccccc32)cc(C(=O)OC)c1 (stereo unspecified), which max response is on record?
The max response was 1.41% (inactive).

With CN1/C(=C\C(=O)c2cccnc2Cl)C(C)(C)c2ccccc21 as the compound, how does the max response read?
The max response was 17.7% (active).

Which max response does the source give for O=C(CCn1nnc2ccccc21)OCC(=O)c1ccc([N+](=O)[O-])cc1 here?
The max response was -6.28% (inactive).

With Cc1nn(Cc2ccc(Cl)c(Cl)c2)c(C)c1NC(=O)c1cc(C2CC2)on1 as the compound, how does the max response read?
Its max response is -1.12% (inactive).

With CC(=O)Nc1ccc(S(=O)(=O)N2CCN(c3ccc([N+](=O)[O-])c(NCCN4CCOCC4)c3)CC2)cc1 as the compound, how does the max response read?
The max response was -3.02% (inactive).

With COC(=O)c1cn(CC(=O)NCc2cccs2)c2ccccc12 as the compound, how does the max response read?
Its max response is 68.2% (active).

Which max response does the source give for CC(CCc1ccccc1)NC(=O)c1cnc(Cl)c(Cl)c1 (stereo unspecified) here?
The max response was -1.25% (inactive).

For O=C(CNCc1ccc(Cl)cc1)Nc1cccc(C(=O)O)c1, which max response is on record?
Its max response is -7.34% (inactive).

For CCCOc1cccc(C(=O)Nc2nnn(CCC)n2)c1, which max response is on record?
The max response was 26.2% (active).

Which max response does the source give for CC(C)(C)NS(=O)(=O)c1ccc(NC(=O)C2CCCO2)cc1 (stereo unspecified) here?
Its max response is -3.65% (inactive).

Which max response does the source give for O=C(Nc1ccccc1C(=O)N1CCOCC1)c1ccc(CSc2ccccc2)cc1 here?
The max response was -0.894% (inactive).

Which max response does the source give for O=C(NCc1cccs1)c1ccc(Br)o1 here?
Its max response is 6.23% (inactive).

Which max response does the source give for CN(C)CCN(C(=O)C1CCCCC1)c1nc2cc3c(cc2s1)OCO3 here?
Its max response is 15.2% (inactive).

Which max response does the source give for c1ccc(Nc2nc(N3CCOCC3)c3ccccc3n2)cc1 here?
Its max response is 3.89% (inactive).

With CC(C)N(C(=O)c1ccc(-c2ccccc2F)cc1)C(C)C as the compound, how does the max response read?
Its max response is -2.02% (inactive).

Which max response does the source give for CC(C)(C)NC(=O)NC(=O)COC(=O)C1c2ccccc2Oc2ccccc21 here?
Its max response is 0.419% (inactive).

With Fc1ccc(/C=N/Nc2nc(-c3cccnc3)nc3ccccc23)cc1 as the compound, how does the max response read?
Its max response is 46.2% (active).

Which max response does the source give for O=C(/C=C/c1cccc(C(F)(F)F)c1)N1CCN(c2ccccn2)CC1 here?
Its max response is 2.61% (inactive).

Which max response does the source give for O=C(CCS(=O)(=O)c1cccc2nsnc12)N1CCN(c2ccccc2F)CC1 here?
The max response was 6.58% (inactive).

Which max response does the source give for COc1ccc(-n2nc3c(N4CCC(C(=O)NCc5ccccc5)CC4)nnc(C)c3c2C)cc1 here?
Its max response is -13.3% (inactive).

Which max response does the source give for Cc1cc(C)n(CCC(=O)N2CCN(S(=O)(=O)c3ccc(C)c(C)c3)CC2)n1 here?
The max response was -4.77% (inactive).

With Cn1nnnc1-c1cc(Cl)cc(Cl)c1 as the compound, how does the max response read?
The max response was 1.2% (inactive).

Which max response does the source give for CCOC(=O)C1CCN(c2ccc(C(=O)O)cc2[N+](=O)[O-])CC1 here?
The max response was -2.89% (inactive).

With COc1ccc(S(=O)(=O)N2CCN(C(=O)NC3CCCCC3)CC2)cc1 as the compound, how does the max response read?
Its max response is 1.04% (inactive).

With O=C(CNC(=O)OCc1ccccc1)NC1CCCCNC1=O (stereo unspecified) as the compound, how does the max response read?
Its max response is 1.1% (inactive).

With COc1cc(NC(=O)COc2ccccc2Cl)ccc1NC(=O)C(C)C as the compound, how does the max response read?
The max response was 0.487% (inactive).

With Cc1ccc(C2C3=C(Nc4[nH]n(-c5ccccc5)c(=O)c42)c2ccccc2C3=O)cc1 (stereo unspecified) as the compound, how does the max response read?
The max response was -3.8% (inactive).

For O=C(Nc1cccc(C(F)(F)F)c1)c1ccc(N2CCNCC2)c([N+](=O)[O-])c1, which max response is on record?
The max response was 0.923% (inactive).

With CC(C(=O)NCCc1ccc(S(N)(=O)=O)cc1)N1C(=O)CC(C)(C)Sc2ccccc21 (stereo unspecified) as the compound, how does the max response read?
Its max response is -1.15% (inactive).

Which max response does the source give for COCCCNc1nc2c(-c3cccc(C)c3)nnn2c2ccc(Cl)cc12 here?
Its max response is 11.5% (active).

For COc1ccccc1NC(=O)C1=C(C)Nc2nc3ccccc3n2C1c1cccs1 (stereo unspecified), which max response is on record?
The max response was -6.14% (inactive).

With c1ccc2sc(SNC3CCCCC3)nc2c1 as the compound, how does the max response read?
Its max response is 43.3% (active).

With CCOc1ccc(CC(=O)Nc2ccc(S(=O)(=O)Nc3cc(C)on3)cc2)cc1OCC as the compound, how does the max response read?
The max response was -4.07% (inactive).

For O=C(CN1CCN(c2ccccn2)CC1)NC1CCCCC1, which max response is on record?
The max response was 9.34% (inactive).

With C=CCn1c(SCC(=O)NCCCO)nc2sc3c(c2c1=O)CCC3 as the compound, how does the max response read?
The max response was -2.04% (inactive).

With Cc1ccc(S(=O)(=O)Nc2nc3ccccc3s2)cc1[N+](=O)[O-] as the compound, how does the max response read?
The max response was -1.91% (inactive).

Which max response does the source give for COc1ccc(/C=C2\SC(=O)N(CCC(=O)NC3CCS(=O)(=O)C3)C2=O)cc1 (stereo unspecified) here?
The max response was 27.8% (active).

With COc1cc(SC)ccc1C(=O)NCCOc1ccccc1Cl as the compound, how does the max response read?
The max response was 57.7% (active).

Which max response does the source give for CS(=O)(=O)c1ccc2nc(NC(=O)C3CCCCC3)sc2c1 here?
Its max response is 9.31% (inactive).

For CCc1ccc(C(=O)CSc2nnc(C)c(=O)[nH]2)cc1, which max response is on record?
Its max response is 1.57% (inactive).

For CC1CCN(C(=O)Cn2cc(C(=O)c3ccco3)c3ccccc32)CC1, which max response is on record?
Its max response is 23% (active).

For CC1(C)Cc2c(sc(NC(=O)C(=O)NCC3CCCO3)c2C(=O)O)CO1 (stereo unspecified), which max response is on record?
Its max response is 0.548% (inactive).

For Cc1ccc(C(=O)NC(=S)Nc2ccc3[nH]c(=O)[nH]c3c2)cc1C, which max response is on record?
The max response was 2.1% (inactive).

Which max response does the source give for Cc1ccc2nc(-c3ccc(Br)cc3)cn2c1 here?
Its max response is 17.6% (active).
